Screening data from PubChem.
A549 tox – kills or reduces viability of A549 cells in Nrf2 counter-screen | A549 ARE-Fluc cells, CellTiter-Fluor viability, 18-24 h | Potency, µM (series often up to 46 µM), without a hit: at the top dose activity change, negative = cytotoxicity, usual class: inhibitors | hit rate 0.16% among 390,000 | AID 504648; note: % is set by controls: 0 for no effect and ±100 for the full control effect
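Cytotoxicity counterscreen: CellTiter-Fluor fluorescence was measured in A549 ARE_Fluc cells after 18-24 h of compound exposure in a concentration series. The subsequent BugLite luminescent read reports ARE-luciferase activity.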
Rango dissoc inh – inhibitors of RanGTP-induced Rango-importin beta complex dissociation; Biochemical FRET Rango-importin beta, RanGTP-induced dissociation; hit rate 0.071% among 340,000; Potency, µM (highest dose often 46.1 µM), for the others: at the highest dose activity change, negative = inhibition; calls by dose curve; note: % of control where 0% means no effect; nearly all actives have a fitted effect of over 45% in size
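Compounds sat 5 min at room temperature with 0.1 uM Rango biosensor plus 0.25 uM importin beta, then FRET pre-read. RanGTP-RCC1 (0.6 uM Ran, 2mM GTP, 0.2 uM RCC1) added for 45 min, and the CFP/YFP post-read measured blocked complex dissociation.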
Nrf2 inh – blocks Nrf2 signaling; hit rate 2.1% among 360,000; Potency, µM (doses to about 46 µM), inactives show top-dose activity change, negative = inhibition, most hits filed as inhibitors; AID 504444; A549 ARE-Fluc reporter, luciferase luminescence, 18-24 h; note: % is set by controls: 0 for no effect and ±100 for the full control effect; nearly all actives have a fitted effect of over 60% in size
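Nrf2 activity is the BugLite luminescence, read 15 min after reagent at room temperature, following CellTiter-Fluor cytotoxicity readout (30 min, 37C). Compound titrations were applied for 18-24 h to 5000 A549 ARE_Fluc cells/well in 5% FBS OPTI-MEM.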
Rango-impB inh – prevents formation of the Rango-importin beta complex; Potency, µM (highest dose often 92.2 µM), inactives show at the highest dose inhibition of complex formation; AID 540263; Rango CFP/YFP FRET sensor + importin beta, 45 min; Q14974; hit rate 0.031% among 340,000; calls by dose curve;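 note: 0% = DMSO wells and 100% = buffer wells lacking importin beta; nearly all actives have a fitted effect of over 15% in size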
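Inhibition scored from the CFP 486 nm/YFP 530 nm FRET ratio 45 min after adding 0.125 microM importin beta to 50 nM Rango biosensor preincubated 5 min with compound (room temperature, PBS with DTT, Tween-20, BSA). No-importin wells as positive control.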
Nrf2 ARE act – activates Nrf2 signaling; hit rate 0.31% among 410,000; AREc32 ARE-luciferase reporter (MCF7-derived line), luminescence, 24 h; Potency, µM (titrated, usually from 46.1 µM), for inactives: at the highest dose activation, actives largely listed as activators; AID 624171; note: % of control where 0% means no effect; nearly all actives have a fitted effect of over 65% in size
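AREc32_Fluc, 1000 cells/well, OPTI-MEM + 5% FBS, o/n 37 deg C 5% CO2; 23 nL cpd by pin tool, 24 hr; Steady-Glo 30 min RT, luminescence.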
* hit, by the source's call; ! = not active in a repeat. A selection: hits, their analogues and other compounds. The true share with any hit is near 2.3%. Unless noted, calls come from the whole dose curve; as a rule, active = well fitted curve in the direction sought with a large enough effect; inconclusive = small, poorly fitted or top-dose-only effect, or another doubt; inactive = no such curve, though single readings can be large; an effect the other way counts as inactive or inconclusive. Potency is the fitted concentration of half-maximal effect.

Screening COc1ccccc1CNC(=O)C1CCCN(c2nnc(C)c3c(C)n(-c4ccccc4)nc23)C1 (centres undefined) returned A549 tox -7%, Nrf2 inh -35% and Nrf2 ARE act 4%.
CN(c1ccccc1)S(=O)(=O)c1nnc(NC(=O)c2ccco2)s1 was read as A549 tox -3%, Rango dissoc inh -4%, Nrf2 inh 7.3µM*!, Rango-impB inh 2% and Nrf2 ARE act 0%.
Screening COc1ccccc1OCC(=O)NNc1c2ccccc2nc2ccccc12 returned A549 tox inconclusive, Rango dissoc inh -20%, Nrf2 inh 21µM*, Rango-impB inh 3% and Nrf2 ARE act 3%.
`Cc1ccc(N(C(=O)c2snc(C(N)=O)c2N)C(C(=O)NCCC(C)C)c2ccco2)cc1` (centres undefined) gave A549 tox inconclusive, Rango dissoc inh -5%, Nrf2 inh 23µM*, Rango-impB inh 0% and Nrf2 ARE act 0%.
`C=C1C(=O)O[C@H]2C[C@]3(C)C([C@@H](OC(=O)/C(C)=C/C)[C@H]12)[C@](C)(O)CC[C@H]3O` (some centres undefined) gave A549 tox -24%, Rango dissoc inh 0%, Nrf2 inh inconclusive, Rango-impB inh -1% and Nrf2 ARE act 7%.
Screening COc1ccc(C(Nc2ccccn2)c2c(NC(=O)c3ccco3)sc(C)c2C)cc1 (centres undefined) returned A549 tox 0%, Rango dissoc inh -4%, Nrf2 inh inconclusive, Rango-impB inh 0% and Nrf2 ARE act 23%.
`Nc1nc(-c2ccccn2)nc(N)c1Cc1ccccc1F` gave A549 tox -8%, Rango dissoc inh 0%, Nrf2 inh inconclusive, Rango-impB inh -1% and Nrf2 ARE act 1%.
Cc1nn(C(C)C(=O)N2CCN(c3ccc(Cl)cc3)CC2)c(=O)c2cc3occc3n12 (centres undefined) was read as A549 tox -13%, Nrf2 inh 21µM* and Nrf2 ARE act 3%.
COc1ccc(CCC(C)NC(=O)Cc2ccc(OC)c(OC)c2)c(OC)c1 (centres undefined) was read as A549 tox -2%, Rango dissoc inh 12%, Nrf2 inh inconclusive, Rango-impB inh 0% and Nrf2 ARE act 3%.
CCOc1ccc(NS(=O)(=O)c2ccc3c(c2)CCN3C(=O)C2CCC2)cc1 was read as A549 tox -8%, Rango dissoc inh 26%, Nrf2 inh inconclusive, Rango-impB inh 6% and Nrf2 ARE act 0%.
CCN1CCN(c2ccc(Nc3ccnc4ccccc34)cc2)CC1 was read as A549 tox 6.5µM*, Rango dissoc inh -3%, Nrf2 inh 12%, Rango-impB inh inconclusive and Nrf2 ARE act 0%.
CN(C1CCCCC1)S(=O)(=O)c1ccc(NC(=O)C2CCCCC2)cc1 was read as A549 tox -16%, Rango dissoc inh 2%, Nrf2 inh 23µM*, Rango-impB inh 0% and Nrf2 ARE act 0%.
COc1cccc(CNC(=O)c2ccc(-c3nc(CS(=O)(=O)c4ccccc4)c(C)o3)cc2)c1 was read as A549 tox 7%, Nrf2 inh 23µM* and Nrf2 ARE act 0%.
`O=C(Nc1cccc(S(=O)(=O)NC2=NCCCCC2)c1)c1ccc(Cl)cc1` gave A549 tox -20%, Rango dissoc inh -5%, Nrf2 inh 15µM*, Rango-impB inh inconclusive and Nrf2 ARE act 0%.
Screening O=C(Nc1cccc(S(=O)(=O)N2CCCC2)c1)c1ccco1 returned A549 tox 8%, Rango dissoc inh 10%, Nrf2 inh -84%, Rango-impB inh 5% and Nrf2 ARE act 12%.
For COc1ccccc1-c1nnc(NC(=O)c2ccc(S(=O)(=O)N(C)Cc3ccccc3)cc2)o1 the results were A549 tox -18%, Rango dissoc inh -1%, Nrf2 inh 5.8µM*, Rango-impB inh -1% and Nrf2 ARE act -1%.
COc1ccc(C(=O)CSc2nc(C)cc(C)c2C(=O)Nc2ccccc2C)cc1 was read as A549 tox -8%, Nrf2 inh -19% and Nrf2 ARE act 11%.
O=C(Nc1ccc(C(=O)OCc2cc(=O)n3c4c(sc3n2)CCCC4)cc1)c1ccc(Cl)cc1 was read as A549 tox 0% and Nrf2 ARE act 1%.
